The values below come from PubChem BioAssay AID504329 (Southern Research Specialized Biocontainment Screening …, 2011).

Each structure is given as a SMILES string. Among all 340,000 compounds or so, about 1,000 (0.29%) were called active. These entries were drawn from the full list. Results with a measured potency or affinity are listed apart. Values without a mark were called inactive. Rule as the data show it: inconclusive = inhibition above about 27% without an active follow-up result; inactive = below that.

The nature of this assay: NS1A inhibition, H1N1 influenza, cell based functional assay (AID 504329). Particulars: percent inhibition, at 12.5 µM, stronger effect = higher value.
One may read the inhibition as the change of the read-out against control, counted positive when it falls. On to `CN1C(=O)/C(=C2\SC(=S)N(NC(=O)c3cccnc3)C2=O)c2ccccc21`, for which the inhibition is 6.82%.
`O=C(CNC(=O)c1ccco1)N/N=C/c1c[nH]c2ccccc12`: the inhibition was -1%.
As to `Cc1c(NS(=O)(=O)c2ccc(Br)cc2)c(=O)n(-c2ccccc2)n1C`, the inhibition was -8.19%.
As to `Cc1c(NC(C)C)c(=O)n(-c2ccccc2)n1C`, the inhibition is -3.1%.
The figure for `C=CCSC(=S)Nc1c(C)n(C)n(-c2ccccc2)c1=O` is -2.87%; for `Cc1c(C=C2C(=O)NC(=O)NC2=O)c(=O)n(-c2ccccc2)n1C` it is -5.56%; for `CCS(=O)(=O)Nc1c(C)n(C)n(-c2ccccc2)c1=O` it is -2.8%.
For `COC(=O)C(=NNc1c(C)n(C)n(-c2ccccc2)c1=O)C(=O)OC`, the inhibition is -4.26%.
`Cc1c(NN=C(C#N)C#N)c(=O)n(-c2ccccc2)n1C`: the inhibition is -11.5%.
Turning to `Cc1c(NP(=O)(c2ccc(Br)cc2)c2ccc(Br)cc2)c(=O)n(-c2ccccc2)n1C`, the inhibition was -4.88%.
Consider `CCN(C(=O)COC(=O)CNS(=O)(=O)c1ccc2ccccc2c1)C1CCCCC1`, for which the inhibition was -3.12%.
Under `CCn1c(=O)[nH]c(=O)c2c(N)c(C(=O)c3ccccc3OC)sc21` stands 14.2%.
For the compound `CCC(CC)CN1CCC(CN2C(=O)C(=O)NC[C@@H]2[C@@H](C)CC)CC1`, the inhibition is -5.8%.
As to `CC(=O)c1cccc(NC(=O)C2CCN(C(=O)c3cccs3)CC2)c1`, the inhibition is -11.1%.
Turning to `Cc1ccc(SCC(=O)OCC(=O)Nc2ccc3[nH]c(=O)[nH]c3c2)cc1C`, the inhibition was -0.9%.
On to `COc1ccccc1NC(=O)/C(=C\c1cccs1)NC(=O)c1ccco1`, for which the inhibition was 2.01%.
Regarding `COc1ccc2c(COC(=O)CC3Sc4ccccc4NC3=O)cc(=O)oc2c1` (stereo unspecified), the inhibition is -3.14%.
Turning to `Cc1c(NC(=O)CN2C(=O)C(=O)N(Cc3ccccc3)C2=O)c(=O)n(-c2ccccc2)n1C`, the inhibition is -4.35%.
As to `Cc1c(NC(=O)NCc2ccccc2)c(=O)n(-c2ccccc2)n1C`, the inhibition is 0.65%.
As to `COc1ccc(/C=N/NC(=O)c2cc(C)oc2C)cc1OCc1ccccc1`, the inhibition is 9.7%.
On to `COc1ccc(/C=N/NC(=O)c2ccco2)cc1OCc1ccccc1`, for which the inhibition is 0.58%.
As for `CC(C)CCNC(=O)NC(=O)COc1ncnc2sccc12`, the inhibition was -13.5%.
In the case of `O=C(CSc1nncs1)Nc1cc(S(=O)(=O)N2CCOCC2)ccc1N1CCCC1`, the inhibition was -2.14%.
With `O=C(COc1ccccc1[N+](=O)[O-])N1CCN(C(=O)c2ccco2)CC1`, the inhibition is 8.66%.
`COc1ccc2c(c1)C(=NNC(=O)c1ccccn1)c1cc(OC)ccc1-2`: the inhibition was -2.18%.
`CCOc1ccc2c(c1)C(=NNC(=O)c1ccccn1)c1cc(OCC)ccc1-2`: the inhibition is 7.92%.
